The target of assay [1] is Glucocorticoid receptor (Homo sapiens) (UniProt P04150). In words: NVS_NR_hGR: NovaScreen (NVS) Nuclear Receptor Binding Assay for human Glucocorticoid Receptor (GR) (AID 2283363).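 As to AC50: activity is loss of specific radioligand binding signal relative to DMSO.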 A digest of the protocol: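 Filter scintillation readout of tritiated/iodinated radioligand displaced by test chemical; cell-free extracted protein; 16 h. DMSO = negative control/baseline. Duplicate single-point 25 uM screen, then concentration-response on actives.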

Assay [2] concerns the target guinea pig Sigma Receptor, Non-selective Binding, SIGMAR1 (gene 100135589) (UniProt Q60492). In words: NVS_OR_gSIGMA_NonSelective: NovaScreen (NVS) Nuclear Receptor Binding Assay for guinea pig Sigma Receptor, Non-selective Binding (AID 2283367). A digest of the protocol:
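Membranes from guinea pig brain incubated with radioligand and test chemical for 1 h, then filtered and scintillation-counted. Duplicate primary testing at 25 uM, with concentration-series follow-up for actives.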

Assay [3] deals with guinea pig Dopamine Transporter (DAT), gene 100714898. In words: NVS_TR_gDAT: NovaScreen (NVS) Transporter Assay for guinea pig Dopamine Transporter (DAT) (AID 2283369).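 Also: active compounds lower bound radioligand signal relative to DMSO.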 A digest of the protocol: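 Test chemicals were incubated 2 h with guinea pig striatal membranes and a radioligand; bound label was separated by filtration and counted. Screening ran at 25 uM, followed by concentration-response testing to a 50 uM maximum.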

Assay [4] has as its target Peroxisome proliferator-activated receptor gamma (Homo sapiens) (UniProt P37231). The assay is described as follows: NVS_NR_hPPARg: NovaScreen (NVS) Nuclear Receptor Binding Assay for human Peroxisome Proliferator-activated Receptor gamma (PPARg) (AID 2283370). A digest of the protocol:
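Fluorescence polarization measures competitive binding to extracted PPARg in a cell-free format. Reading is taken at 2 h; activity is signal loss relative to DMSO. Screening at 25 uM in duplicate preceded confirmatory dose series.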

The target of assay [5] is human Serotonin Transporter (SERT), SLC6A4 (gene 6532) (UniProt P31645). In words: NVS_TR_hSERT: NovaScreen (NVS) Transporter Assay for human Serotonin Transporter (SERT) (AID 2283372). A digest of the protocol: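 Human platelet membrane preparation; displacement of radioligand from serotonin transporter measured after 1 h by filtration and scintillation counting. Single 25 uM duplicate screen, then concentration series for actives, with DMSO as negative baseline.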

Assay [6] has as its system rat Norepinephrine Transporter (NET), gene 83511. The assay is described as follows: NVS_TR_rNET: NovaScreen (NVS) Transporter Assay for rat Norepinephrine Transporter (NET) (AID 2283373). A digest of the protocol:
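Competitive radioligand displacement at the rat NET using forebrain membrane preparations, 1 h incubation, filter-based scintillation readout. Primary testing in duplicate at a single 25 uM concentration; confirmed actives retested across concentrations.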

In assay [7] the target is human Dopamine Transporter (DAT), SLC6A3 (gene 6531) (UniProt Q01959). In words: NVS_TR_hDAT: NovaScreen (NVS) Transporter Assay for human Dopamine Transporter (DAT) (AID 2283374).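 Also: activity means loss of bound radioligand signal relative to DMSO.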 A digest of the protocol: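 hDAT membranes + tritiated/iodinated radioligand, competitive displacement; 1 h; filter scintillation readout. Single conc 25 uM (duplicate), then conc-response for actives. DMSO = negative control.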

Assay [8] concerns the target human Norepinephrine Transporter (NET), SLC6A2 (gene 6530) (UniProt P23975). The assay is described as follows: NVS_TR_hNET: NovaScreen (NVS) Transporter Assay for human Norepinephrine Transporter (NET) (AID 2283377).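 Also: cell-free membrane protein extracted from CHO cells expressing human NET; displacement of radioligand from human NET seen as loss of scintillation signal.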 A digest of the protocol:
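CHO cell extracts expressing the transporter; tritiated or iodinated tracer displaced competitively; filtration plus scintillation readout at 1 h. Single-point duplicates at 25 uM, concentration series for follow-up; activity = signal drop relative to DMSO.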

Assay [9] has as its target mouse Estrogen Receptor alpha (Era), Esr1 (gene 13982) (UniProt P19785). The assay is described as follows: NVS_NR_mERa: NovaScreen (NVS) Nuclear Receptor Binding Assay for mouse Estrogen Receptor alpha (Era) (AID 2283378).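 Also: hit means loss of bound radioligand signal relative to DMSO.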 A digest of the protocol:
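Test chemicals competed against a specific radioligand for binding to cell-free mouse Era. Duplicate wells at 25 uM were read 18 hours later by filter-based radiodetection, with loss of signal against DMSO scored as activity.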

Assay [10] addresses Estrogen receptor beta (Homo sapiens) (UniProt Q92731). The assay is described as follows: OT_ER_ERbERb_1440: Odyssey Thera (OT) 24-hour HEK293T Protein-Complementation Assay for Estrogen Receptor-beta/-beta Homodimer (AID 2283380).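 Also: scored as signal increase over DMSO baseline for both agonists and antagonists.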 A digest of the protocol:
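HEK293T cells stably expressing ER beta LBD (aa 310-547) homodimer fragment-complementation reporter, dosed 24 h. Cells formaldehyde-fixed, Draq5-stained; gain in nuclear (agonist) or nuclear plus cytoplasmic (antagonist) fluorescence versus DMSO read by laser scanning cytometry.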

Assay [11] has as its target Estrogen receptor (Homo sapiens) (UniProt P03372). In words: OT_ERa_GFPERaERE_0480: Odyssey Thera (OT) 8-hour HeLa Transcription Induction Assay for Estrogen Receptor (AID 2283381; active = hit-call score of the fitted dose curve at least 0.9, where 1 is the maximum; inactive = score below 0.9). A digest of the protocol:
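An 8 h HeLa transcription-induction format with a GFP reporter under ERE control, read by fluorescence microscopy; single endpoint fitted positively with DMSO as baseline.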

The target is the same in assay [12]. In words: OT_ERa_GFPERaERE_0120: Odyssey Thera (OT) 2-hour HeLa Transcription Induction Assay for Estrogen Receptor (AID 2283382). A digest of the protocol:
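Two-hour compound treatment of HeLa cells preceded microscopy imaging of an inducible fluorescent reporter. Image-based quantification gave one endpoint, analysed for signal increase relative to DMSO controls.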

Assay [13] addresses Bile acid receptor (Homo sapiens) (UniProt Q96RI1). In words: OT_FXR_FXRSRC1_0480: Odyssey Thera (OT) 8-hour HEK293T Protein-Complementation Assay for Farnesoid X receptor/SRC-1 Co-activator (AID 2283383). A digest of the protocol: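 Readings were taken 8 h after dosing HEK293T cells in a split-reporter complementation format pairing FXR with SRC-1. Increased fluorescence relative to DMSO-treated wells defined activity.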

Assay [14] shares this target. In words: OT_FXR_FXRSRC1_1440: Odyssey Thera (OT) 24-hour HEK293T Protein-Complementation Assay for Farnesoid X receptor/SRC-1 Co-activator (AID 2283384). A digest of the protocol: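 Single endpoint, analysed for increased fluorescence against DMSO controls. HEK293T cells carrying FXR and SRC-1 linked to complementary reporter halves were exposed to chemicals for 24 h before reading.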

In assay [15] the target is Retinoic acid receptor RXR-alpha (Homo sapiens) (UniProt P19793). In words: OT_NURR1_NURR1RXRa_0480: Odyssey Thera (OT) 8-hour HEK293T Protein Complementation Assay for Nurr1/retinoid X receptor (RXR) (AID 2283385). A digest of the protocol: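 Gain in fluorescent complementation signal over DMSO, measured 8 hours after chemical dosing of human kidney HEK293T cells, indicated enhanced Nurr1–RXRα association.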

For assay [16], the target named is rat Androgen Receptor (AR), Ar (gene 24208) (UniProt P15207). In words: NVS_NR_rAR: NovaScreen (NVS) Nuclear Receptor Binding Assay for rat Androgen Receptor (AR) (AID 2283366). A digest of the protocol:
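Actives from a duplicate single-concentration (25 uM) primary run went on to concentration series. Displacement of radioligand was counted by filtration and scintillation, 18 h post-dose, using prostate extracts from testosterone-pretreated rats, with DMSO as baseline.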

The target in assay [17] is human Adenosine Transporter (Adot), SLC29A1 (gene 2030) (UniProt Q99808). In words: NVS_TR_hAdoT: NovaScreen (NVS) Transporter Assay for human Adenosine Transporter (Adot) (AID 2283368). A digest of the protocol:
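Binding displacement on U937 extracted protein, read 1 h post-dose by filtration and scintillation counting. Primary duplicate test at 25 uM, then singleton concentration series with 50 uM top; DMSO baseline.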

In assay [18] the target is Agonist Androgen Response Element (ARE), AR (gene 367) (UniProt P10275). In words: OT_AR_ARELUC_AG_1440: Odyssey Thera (OT) 24-hour CHO-K1 Luciferase Assay for Agonist Androgen Response Element (ARE) (AID 2283379). A digest of the protocol: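 Gain-of-signal reporter endpoint: cells (CHO-K1, hamster) are treated 24 h, luciferin/ATP reagent added, and luminescence compared with DMSO baseline.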

The target of assay [19] is Nuclear receptor subfamily 1 group I member 2 (Homo sapiens) (UniProt O75469). In words: NVS_NR_hPXR: NovaScreen (NVS) Nuclear Receptor Binding Assay for human Pregnane X Receptor (PXR) (AID 2283365).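 Also: a drop in FRET signal versus DMSO baseline means the compound binds.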 A digest of the protocol: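 Binding was measured by time-resolved fluorescence resonance energy transfer after a 2 h exposure of extracted human PXR protein without cells. Compounds were first tested at 25 uM in duplicate, with concentration series for actives; DMSO defined baseline.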

Assay [20] has as its target rat Serotonin Transporter (SERT), Slc6a4 (gene 25553) (UniProt P31652). The assay is described as follows: NVS_TR_rSERT: NovaScreen (NVS) Transporter Assay for rat Serotonin Transporter (SERT) (AID 2283375). A digest of the protocol: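 Steps: rat forebrain membranes dosed with chemical (25 uM duplicate primary; concentration series for actives); 1 h incubation; labelled ligand bound, filtered, counted by scintillation. Activity scored as signal loss vs DMSO.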

Outcome and AC50 data for nine molecules are collected here from PubChem BioAssay (EPA / NIEHS).

Values joined by “and” are separate entries in the source; they are usually repeats but may differ in a detail not shown here. Equal values may be shown once. Inconclusive results are not listed. A structure can be active in one record and inactive in another. Active and inactive are the calls of the source. The calls were made as follows, unless noted: active = hit-call score of the fitted dose curve at least 0.9, where 1 is the maximum; inconclusive = response in the unintended direction; inactive = score below 0.9.

In general, AC50 refers to the concentration at which the activity in the assay is half-maximal.

Glucocorticoid receptor (Homo sapiens), sequence (P04150 whole entry, looked up): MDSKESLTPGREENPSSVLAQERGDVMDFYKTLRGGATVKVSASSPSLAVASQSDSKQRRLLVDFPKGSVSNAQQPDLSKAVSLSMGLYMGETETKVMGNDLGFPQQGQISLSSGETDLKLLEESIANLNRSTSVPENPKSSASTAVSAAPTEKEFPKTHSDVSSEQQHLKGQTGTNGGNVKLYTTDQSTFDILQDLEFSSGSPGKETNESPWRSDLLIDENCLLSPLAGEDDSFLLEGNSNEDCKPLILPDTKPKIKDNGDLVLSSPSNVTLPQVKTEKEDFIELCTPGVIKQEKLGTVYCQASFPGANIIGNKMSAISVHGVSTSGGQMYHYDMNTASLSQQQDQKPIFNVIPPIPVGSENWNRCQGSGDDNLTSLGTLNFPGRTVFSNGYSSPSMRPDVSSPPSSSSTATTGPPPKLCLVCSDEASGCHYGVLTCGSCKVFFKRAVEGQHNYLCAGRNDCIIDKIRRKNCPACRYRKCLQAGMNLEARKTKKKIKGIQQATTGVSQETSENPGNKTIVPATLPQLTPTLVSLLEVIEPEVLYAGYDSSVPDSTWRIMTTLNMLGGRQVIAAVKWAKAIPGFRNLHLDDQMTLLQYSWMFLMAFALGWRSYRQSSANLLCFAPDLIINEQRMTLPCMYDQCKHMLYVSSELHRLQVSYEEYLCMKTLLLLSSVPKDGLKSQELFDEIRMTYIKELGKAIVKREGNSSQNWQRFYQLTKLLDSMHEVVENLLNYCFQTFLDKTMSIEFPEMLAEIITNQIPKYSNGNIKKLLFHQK
Bile acid receptor (Homo sapiens), sequence (Q96RI1 whole entry, looked up): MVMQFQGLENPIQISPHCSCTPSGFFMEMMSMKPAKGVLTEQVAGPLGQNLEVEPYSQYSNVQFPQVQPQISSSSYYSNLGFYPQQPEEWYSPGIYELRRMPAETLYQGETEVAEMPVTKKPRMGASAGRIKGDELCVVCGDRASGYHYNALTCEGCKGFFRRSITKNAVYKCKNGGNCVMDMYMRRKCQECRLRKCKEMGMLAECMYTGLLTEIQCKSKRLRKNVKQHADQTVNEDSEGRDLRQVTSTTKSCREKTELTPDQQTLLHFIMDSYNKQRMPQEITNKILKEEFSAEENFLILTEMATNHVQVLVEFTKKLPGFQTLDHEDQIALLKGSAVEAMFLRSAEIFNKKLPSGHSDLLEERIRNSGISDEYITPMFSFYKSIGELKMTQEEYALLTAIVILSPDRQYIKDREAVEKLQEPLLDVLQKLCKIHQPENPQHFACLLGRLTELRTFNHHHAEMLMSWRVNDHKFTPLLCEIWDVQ
human Dopamine Transporter (DAT), SLC6A3 (gene 6531), sequence (Q01959 whole entry, looked up): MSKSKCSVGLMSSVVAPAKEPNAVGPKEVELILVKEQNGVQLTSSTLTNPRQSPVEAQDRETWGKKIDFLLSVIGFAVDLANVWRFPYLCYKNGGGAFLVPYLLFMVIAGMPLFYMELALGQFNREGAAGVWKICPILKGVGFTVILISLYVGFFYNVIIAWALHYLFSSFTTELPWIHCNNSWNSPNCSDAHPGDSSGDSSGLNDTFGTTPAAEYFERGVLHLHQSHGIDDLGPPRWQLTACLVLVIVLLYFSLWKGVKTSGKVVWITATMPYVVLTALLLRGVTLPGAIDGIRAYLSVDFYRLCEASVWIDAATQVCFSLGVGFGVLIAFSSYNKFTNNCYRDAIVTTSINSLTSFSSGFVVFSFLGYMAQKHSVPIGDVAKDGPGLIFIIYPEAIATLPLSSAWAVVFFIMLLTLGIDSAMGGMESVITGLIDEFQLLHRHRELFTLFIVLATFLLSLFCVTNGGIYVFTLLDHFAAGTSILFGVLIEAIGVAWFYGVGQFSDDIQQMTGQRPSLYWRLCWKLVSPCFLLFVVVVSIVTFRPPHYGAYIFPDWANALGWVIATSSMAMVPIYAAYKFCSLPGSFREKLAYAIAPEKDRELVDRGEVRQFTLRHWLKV
Estrogen receptor (Homo sapiens), sequence (P03372 whole entry, looked up): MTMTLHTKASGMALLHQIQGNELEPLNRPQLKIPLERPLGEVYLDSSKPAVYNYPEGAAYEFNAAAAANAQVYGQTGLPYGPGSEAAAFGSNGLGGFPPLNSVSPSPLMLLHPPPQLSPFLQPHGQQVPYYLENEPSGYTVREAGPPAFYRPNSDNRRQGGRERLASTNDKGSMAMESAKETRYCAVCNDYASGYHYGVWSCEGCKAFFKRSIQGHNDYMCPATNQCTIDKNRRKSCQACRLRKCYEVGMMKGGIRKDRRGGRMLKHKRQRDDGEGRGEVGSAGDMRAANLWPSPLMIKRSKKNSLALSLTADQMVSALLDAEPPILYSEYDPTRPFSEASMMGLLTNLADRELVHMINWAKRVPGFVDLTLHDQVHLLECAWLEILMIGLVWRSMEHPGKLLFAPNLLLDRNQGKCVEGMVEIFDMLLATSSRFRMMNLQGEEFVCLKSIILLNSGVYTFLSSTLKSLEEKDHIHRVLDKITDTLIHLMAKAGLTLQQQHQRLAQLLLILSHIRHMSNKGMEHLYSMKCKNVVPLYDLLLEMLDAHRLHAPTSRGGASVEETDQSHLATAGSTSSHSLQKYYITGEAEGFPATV
Agonist Androgen Response Element (ARE), AR (gene 367), sequence (P10275 whole entry, looked up): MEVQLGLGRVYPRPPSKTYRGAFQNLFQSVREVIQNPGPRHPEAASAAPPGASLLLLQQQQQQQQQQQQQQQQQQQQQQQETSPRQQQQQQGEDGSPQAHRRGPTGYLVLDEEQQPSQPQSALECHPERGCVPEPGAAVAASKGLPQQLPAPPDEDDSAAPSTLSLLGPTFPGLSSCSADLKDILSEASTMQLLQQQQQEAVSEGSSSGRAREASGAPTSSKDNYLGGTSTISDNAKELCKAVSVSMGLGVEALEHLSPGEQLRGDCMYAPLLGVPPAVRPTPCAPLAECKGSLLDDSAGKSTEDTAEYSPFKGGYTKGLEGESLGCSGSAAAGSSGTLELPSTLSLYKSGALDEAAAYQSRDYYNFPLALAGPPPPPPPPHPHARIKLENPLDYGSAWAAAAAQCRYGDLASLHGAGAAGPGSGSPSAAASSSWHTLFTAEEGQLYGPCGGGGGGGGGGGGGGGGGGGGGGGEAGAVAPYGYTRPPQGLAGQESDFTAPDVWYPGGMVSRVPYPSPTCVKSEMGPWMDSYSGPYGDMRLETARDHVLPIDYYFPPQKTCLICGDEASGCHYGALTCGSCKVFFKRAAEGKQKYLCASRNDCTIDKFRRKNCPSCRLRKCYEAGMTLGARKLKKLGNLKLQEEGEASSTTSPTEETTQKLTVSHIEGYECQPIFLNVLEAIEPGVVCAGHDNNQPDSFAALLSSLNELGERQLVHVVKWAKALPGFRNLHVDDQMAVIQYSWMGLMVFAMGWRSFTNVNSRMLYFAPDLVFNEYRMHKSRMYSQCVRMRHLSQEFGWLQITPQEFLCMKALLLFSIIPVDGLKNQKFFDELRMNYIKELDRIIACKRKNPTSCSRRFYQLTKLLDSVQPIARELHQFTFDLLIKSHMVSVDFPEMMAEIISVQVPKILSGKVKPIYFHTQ
human Norepinephrine Transporter (NET), SLC6A2 (gene 6530), sequence (P23975 whole entry, looked up): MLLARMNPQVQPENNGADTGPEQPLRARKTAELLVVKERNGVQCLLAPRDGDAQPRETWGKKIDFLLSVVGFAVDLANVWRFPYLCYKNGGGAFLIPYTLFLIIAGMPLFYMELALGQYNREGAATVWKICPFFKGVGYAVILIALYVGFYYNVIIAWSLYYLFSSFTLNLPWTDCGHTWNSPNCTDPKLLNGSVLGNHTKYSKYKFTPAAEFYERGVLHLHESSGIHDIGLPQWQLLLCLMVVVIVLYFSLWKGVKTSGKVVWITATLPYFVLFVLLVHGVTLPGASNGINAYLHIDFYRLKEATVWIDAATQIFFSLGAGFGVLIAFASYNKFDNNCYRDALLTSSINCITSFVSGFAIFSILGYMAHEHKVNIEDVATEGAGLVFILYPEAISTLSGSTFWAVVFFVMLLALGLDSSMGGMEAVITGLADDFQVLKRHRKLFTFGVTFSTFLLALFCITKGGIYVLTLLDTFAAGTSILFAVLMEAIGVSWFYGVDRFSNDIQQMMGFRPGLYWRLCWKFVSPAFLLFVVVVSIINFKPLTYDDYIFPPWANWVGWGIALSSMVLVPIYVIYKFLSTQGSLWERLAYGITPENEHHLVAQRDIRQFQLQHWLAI
rat Androgen Receptor (AR), Ar (gene 24208), sequence (P15207 whole entry, looked up): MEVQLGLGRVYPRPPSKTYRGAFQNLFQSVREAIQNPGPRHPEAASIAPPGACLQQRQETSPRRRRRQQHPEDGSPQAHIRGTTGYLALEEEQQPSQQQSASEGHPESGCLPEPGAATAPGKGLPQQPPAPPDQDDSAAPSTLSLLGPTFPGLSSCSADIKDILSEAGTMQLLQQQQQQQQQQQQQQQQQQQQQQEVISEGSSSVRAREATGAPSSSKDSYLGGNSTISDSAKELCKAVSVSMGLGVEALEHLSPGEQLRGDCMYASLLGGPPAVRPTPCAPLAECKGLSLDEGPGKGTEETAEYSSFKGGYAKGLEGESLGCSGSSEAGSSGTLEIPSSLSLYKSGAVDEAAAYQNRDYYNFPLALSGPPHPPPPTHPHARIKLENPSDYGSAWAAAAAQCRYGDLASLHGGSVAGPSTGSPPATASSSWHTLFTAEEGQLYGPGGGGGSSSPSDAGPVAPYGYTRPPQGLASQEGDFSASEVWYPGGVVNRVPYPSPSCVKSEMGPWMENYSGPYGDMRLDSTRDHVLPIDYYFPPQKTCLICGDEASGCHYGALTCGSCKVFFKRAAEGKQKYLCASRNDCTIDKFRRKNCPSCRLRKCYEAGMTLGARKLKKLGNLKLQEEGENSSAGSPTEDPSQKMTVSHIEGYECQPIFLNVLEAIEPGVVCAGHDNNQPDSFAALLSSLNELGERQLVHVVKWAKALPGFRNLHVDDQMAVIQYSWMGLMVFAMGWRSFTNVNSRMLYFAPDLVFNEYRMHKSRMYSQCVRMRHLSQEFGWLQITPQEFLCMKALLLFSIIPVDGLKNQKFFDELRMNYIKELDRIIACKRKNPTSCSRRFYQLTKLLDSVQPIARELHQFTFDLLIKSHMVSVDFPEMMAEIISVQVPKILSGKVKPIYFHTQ

Take `CCN(CC)CCNc1ccc(CNC=O)c2sc3ccc(OC)cc3c(=O)c12`: the molecule was called inactive in [1], in assay [4], in assay [5], in [6], in assay [10] and in assay [11]. Besides, the AC50 in [2] was 12.2 µM (active); in [3], 14.9 µM (active); in assay [7], 12.8 µM (active); in assay [8], 5.84 µM (active); in [9] it was 1.37 µM (active); in assay [12] it was 20.2 µM (active). Moreover, the half-maximal activity concentration (AC50) in [13] was 11.6 µM (active); in assay [14], 11.9 µM (active); in assay [15], 11.4 µM (active) and 11.9 µM (active).
Take `Oc1cc2ccccc2c2ccccc12`: the concentration at half-maximal activity (AC50) was 1.54 µM (active) in [1], 4.75 µM (active) in [16], 1.89 µM (active) in assay [8] and 28.9 µM (active) in assay [11]. Further, the molecule was called inactive in assay [17], in [7], in assay [18], in assay [10], in assay [12] and in assay [15].
For `ClC1=C(Cl)C(Cl)(Cl)C(Cl)=C1Cl`, the AC50 in [19] is 40.8 µM (active). For the same molecule, the result in [10], in assay [11] and in assay [12] was inactive.
For `COCC(C)OCC(C)O` (centres undefined), the call in assay [19], in assay [4], in assay [5], in assay [18], in [10] and in assay [11] was inactive. Also, the molecule was classed as inactive in assay [12], in assay [14] and in assay [15].
With `O=c1c(-c2ccc(O)cc2)coc2cc(O)ccc12`, the molecule was called inactive in assay [16], in assay [4], in assay [18], in assay [13] and in assay [15]. Further, the AC50 in assay [9] was 421 nM (active) [middle of 4 runs]; in assay [13] it was 36.7 µM (active) and 37.1 µM (active); in assay [14], 48.1 µM (active) and 33.8 µM (active) and 30.5 µM (active); in assay [15], 50 µM (active).
As for `CC[C@H](C)[C@@H](C(=O)O)n1sc2ccccc2c1=O`, the molecule was classed as inactive in assay [1], in assay [19], in assay [4], in [10], in [11] and in assay [12]. For the same molecule, the call in [13] and in assay [15] was inactive.
For `Nc1cccc2c(N)cccc12`, the results for the half-maximal activity concentration (AC50) in assay [1], in assay [7] and in assay [8] were 13.4 µM (active), 6.65 µM (active) and 14.3 µM (active), respectively. The molecule was classed as inactive in assay [4], in assay [18], in assay [10], in assay [11], in assay [12] and in assay [13]. The molecule was classed as inactive in assay [14] and in assay [15].
On to `CCCCCCCC(=O)O`, for which the result in assay [19], in assay [7], in [20], in [12] and in [15] was inactive. The half-maximal activity concentration (AC50) in assay [10] was 21.3 µM (active); in assay [11] it was 22.1 µM (active).
On to `CC(O)CO` (centres undefined), for which the result in assay [1], in assay [11], in [12], in assay [13], in assay [14] and in assay [15] was inactive.
